Data as given in PubChem BioAssay (NCATS).
Inconclusive results are not listed. Calls of active or inactive are those of the source. Calls come from the whole dose curve; as a rule, active = well fitted inhibition curve with a large enough effect; inconclusive = small, poorly fitted or top-dose-only effect; inactive = no such curve, though single readings can be large or run the other way.

test: Primary qHTS for small molecule stabilizers of the endoplasmic reticulum resident proteome: Secreted ER Calcium Modulated Protein (SERCaMP) assay (AID 1508630); conditions: SH-SY5Y GLuc-SERCaMP (Gaussia luciferase released on ER calcium loss) secretion, thapsigargin, luminescence; series mostly up to 38.4 µM
Procedure, shortened: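 The SH-SY5Y reporter protocol was run at 3 concentrations up to 38.3 uM (primary) or 11 concentrations (follow-up): 16 h compound, 100 nM thapsigargin for 4 h, then extracellular luciferase luminescence.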

Potency, inactive:
CN(C)Cc1ccccc1-c1cc(N(C)Cc2ccco2)ncn1, c1cncc(-c2cncnc2NC2CCNCC2)c1, Cn1cc(-c2nc3cnc(Oc4ccccc4)nc3n(C)c2=O)c2ccccc21, CN(C)c1ncc2nc(-c3ccccc3)c(=O)n(-c3ccccc3)c2n1, CN1CCN(c2ncc3nc(-c4cc(F)cc(F)c4)c(=O)n(C4CC4)c3n2)CC1, O=c1c(-c2ccc(F)cc2)nc2cnc(N3CCNCC3)nc2n1Cc1ccc(F)cc1, O=c1c(-c2cc(F)cc(F)c2)nc2cncnc2n1-c1ccccc1, CN(Cc1ccco1)c1ncncc1-c1ccccc1Cl, O=c1cnc2cnc(N3CCOCC3)nc2n1CCc1ccccc1, CN1CCN(c2ncncc2-c2ccc(C(=O)N(C)C)cc2)CC1, CC(=O)NCCNc1ncncc1-c1ccccc1C, COCCn1c(=O)cnc2cnc(Oc3ccccc3)nc21, COCCn1c(=O)c(-c2ccc(Cl)cc2)nc2cnc(Oc3cccc(Cl)c3)nc21, COc1ccc(CNc2ccnc(-c3ccc4c(c3)OCO4)n2)c(OC)c1, COc1ncc2nc(-c3cc(F)cc(F)c3)c(=O)n(C)c2n1, COc1cccc(Nc2ncc3nc(-c4ccccc4)c(=O)n(Cc4cccs4)c3n2)c1, COc1ccc(-c2nc3cnc(N4CCN(C)CC4)nc3n(Cc3ccc(F)cc3)c2=O)cc1, COCCn1c(=O)c(-c2cc(F)cc(F)c2)nc2cnc(N3CCOCC3)nc21, CN(C)c1ncnc2ccc(-c3cccnc3)cc12, CCNc1ncc2nc(-c3cn(C)c4ccccc34)c(=O)n(Cc3cccc(OC)c3)c2n1, COc1ccc(Oc2ncc3nc(C)c(=O)n(-c4ccccc4)c3n2)cc1, CN(C)Cc1ccccc1-c1nc(NCc2cccs2)c2ccccc2n1, CN(Cc1ccco1)c1ncncc1-c1cccc(C#N)c1, O=c1c(-c2ccc(F)cc2)nc2cnc(N3CCOCC3)nc2n1Cc1cccs1, CCNc1ncc2nc(-c3ccc(Cl)cc3)c(=O)n(C[C@H]3CCCO3)c2n1, COc1ccc(-n2c(=O)c(-c3cccs3)nc3cnc(N(C)C)nc32)cc1, Cn1cc(-c2nc3cnc(Oc4ccccc4)nc3n(C3CC3)c2=O)c2ccccc21, O=c1c(-c2cccs2)nc2cnc(N3CCOCC3)nc2n1Cc1ccc(F)cc1, O=c1c(-c2ccc(F)cc2)nc2cnc(Nc3ccccc3)nc2n1C[C@H]1CCCO1, O=c1c(-c2cc(F)cc(F)c2)nc2cncnc2n1Cc1ccccc1, c1ccc(Nc2cc(-c3ccoc3)ncn2)cc1, COc1ccc(Oc2ncc3nc(-c4cn(C)c5ccccc45)c(=O)n(C4CC4)c3n2)cc1, COCCNc1ncncc1-c1c(C)noc1C, Cc1noc(C)c1-c1ccc2ncnc(Nc3ccc(F)cc3)c2c1, O=c1c(-c2cccs2)nc2cnc(N3CCOCC3)nc2n1Cc1cccs1, Cc1noc(C)c1-c1ccc2ncnc(N(C)C)c2c1, CC(=O)NCCNc1ncnc2ccc(-c3c(C)noc3C)cc12, CN(C)c1ncc2nc(-c3cn(C)c4ccccc34)c(=O)n(C[C@H]3CCCO3)c2n1, CN1CCN(c2ncc3nc(-c4ccc(Cl)cc4)c(=O)n(Cc4cccs4)c3n2)CC1, CN(Cc1ccco1)c1ncncc1-c1ccoc1
